Results filed as inconclusive are left out. A call without a number means that no potency is given here. Active and inactive are the calls of the source. The call rests on the fitted dose curve.
How the values were obtained:
[1] = Cytotoxicity counterscreen for inhibitors of SARS-CoV-2 cell entry (AID 1645845); conditions: outcome: dose series up to 57.1 µM unless noted; further: nearly all actives have a fitted effect of over 50% in size
How it was run: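 48 h compound treatment (after 1 h preincubation), HEK293-ACE2 cells, 37 C/5% CO2; ATP luminescence endpoint; normalized to cell wells and media blanks.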

[2] = Primary qHTS to identify inhibitors of SARS-CoV-2 cell entry (AID 1645846); conditions: SARS-CoV-2 pseudovirus cell entry assay, luminescence; activity change, negative = inhibition: at 57.1 µM (top of the series) unless noted; further: nearly all actives have a fitted effect of over 45% in size
How it was run: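 Using luciferase-reporting pseudoviruses carrying Wuhan-Hu-1 spike, the screen tracks entry into stably ACE2-expressing cells over 48 hr. Activity is expressed relative to spike particles versus particles lacking any fusion protein.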
Potency means the concentration at half of the fitted maximal effect.

CC(C)NC(=O)C1CCC(n2c(NC(=O)c3ccc(F)cc3)nc3ccc(CN4CCC(C(C)(C)O)CC4)cc32)CC1 (stereo not given)
Potency [1]: inactive | activity change, negative = inhibition [2]: -10.3% [at 27.1 µM]

O=c1ncccn1[C@@H]1O[C@H](CO)[C@@H](O)[C@H]1O
Potency [1]: inactive | Potency [2]: inactive

NC(CC1c2ccccc2Oc2ccccc21)(C(=O)O)C1CC1C(=O)O (stereo not given)
Potency [1]: inactive | activity change, negative = inhibition [2]: 4.33%

Cc1nc2cccc(N)c2c(=O)n1C1CCC(=O)NC1=O (stereo not given)
Potency [1]: inactive | activity change, negative = inhibition [2]: -12.7%

CC1(C)CC[C@]2(C(=O)O)CC[C@]3(C)C(=CC[C@@H]4[C@@]5(C)C[C@@H](O)[C@H](O)C(C)(C)[C@@H]5CC[C@]43C)[C@@H]2C1
Potency [1]: inactive | Potency [2]: inactive

CC#Cc1cncc(-c2ccc3c(c2)[C@@]2(N=C(C)C(N)=N2)C2(CCC(OC)CC2)C3)c1 (stereo not given in full)
Potency [1]: inactive | Potency [2]: inactive

CCCCNc1ncc2c(-c3ccc(F)cc3)nn(CC3CCC(N)CC3)c2n1 (stereo not given)
Potency [1]: inactive | Potency [2]: 10 µM (active)

Nc1nc(OCc2cc(Br)cs2)c2[nH]cnc2n1
Potency [1]: inactive | Potency [2]: inactive

CCc1c(-c2ccccc2C)nc2c(C#N)c[nH]n2c1=O
Potency [1]: inactive | activity change, negative = inhibition [2]: -14.3%

COc1cc([C@@H](CC(=O)O)c2ccc(C)c(CN3C[C@@H](C)Oc4ccccc4S3(=O)=O)c2)cc2nnn(C)c12
Potency [1]: inactive | activity change, negative = inhibition [2]: 2.13%

Cc1cc(C)c2c(c1)[C@@H](N(Cc1cc(C(F)(F)F)cc(C(F)(F)F)c1)c1nnn(C)n1)CCCN2CC1CCC(C(=O)O)CC1 (stereo not given in full)
Potency [1]: inactive | activity change, negative = inhibition [2]: -28%

OCc1ccccc1O[C@@H]1O[C@H](CO)[C@@H](O)[C@H](O)[C@H]1O
Potency [1]: inactive | activity change, negative = inhibition [2]: -12.3%

COC(=O)/C=C/C(=O)N(O)CCCCNCc1ccc(COC(=O)Nc2cccc3ccccc23)cc1
Potency [1]: inactive | activity change, negative = inhibition [2]: -27.1%

Cc1c[nH]c2nc(Nc3ccc(N4CCN(C)CC4)c(F)c3)nc(-c3cccc(CC#N)c3)c12
Potency [1]: 8.91 µM (active) | Potency [2]: 2.51 µM (active)

Cc1ccc(-c2nc(N)nc3c2nnn3Cc2cccc(CO[C@H]3CCOC3)n2)o1
Potency [1]: inactive | activity change, negative = inhibition [2]: -15.2%

CCCNC(=O)c1cn2ncnc(Nc3cc(C(=O)NC4CC4)ccc3C)c2c1C
Potency [1]: inactive | activity change, negative = inhibition [2]: -27.9%

Nc1cccc2c1CN([C@H]1CCC(=O)NC1=O)C2=O
Potency [1]: inactive | activity change, negative = inhibition [2]: -16.6%

C1=C/COCc2cc(ccc2OCCN2CCCC2)Nc2nccc(n2)-c2cccc(c2)COC/1
Potency [1]: 7.08 µM (active) | Potency [2]: 3.16 µM (active)

CCOC(=O)c1ccnc(CNCC(=O)N(CC)CCN(C)C)c1
Potency [1]: inactive | activity change, negative = inhibition [2]: -19.4%

CC(C)Oc1ccc(-c2nn([C@@H](C)c3oc4ccc(F)cc4c(=O)c3-c3cccc(F)c3)c3ncnc(N)c23)cc1F
Potency [1]: inactive | activity change, negative = inhibition [2]: -16.7%

CONC(=O)Nc1ccc(-c2sc3c(c2CN(C)C)c(=O)n(-c2ccc(OC)nn2)c(=O)n3Cc2c(F)cccc2F)cc1
Potency [1]: inactive | activity change, negative = inhibition [2]: -24.2%

CC(C)c1c(-c2ccccc2)nc2c(C#N)c[nH]n2c1=O
Potency [1]: inactive | Potency [2]: inactive

CN[C@@H](C)C(=O)N[C@H](C(=O)N1CCC[C@H]1C(=O)Nc1sc(-c2ncco2)nc1-c1ccccc1)C1CCCCC1
Potency [1]: inactive | Potency [2]: inactive

Cc1c(-c2cnccn2)ssc1=S
Potency [1]: inactive | activity change, negative = inhibition [2]: 3.56%

O=C(Nc1nccs1)C(c1cc(F)ccc1O)N1Cc2ccccc2C1=O (stereo not given)
Potency [1]: inactive | activity change, negative = inhibition [2]: -14.9%

CC[C@@H](Oc1cccc(CN(CCCOc2ccc(OC)cc2)c2nc3ccccc3o2)c1)C(=O)O
Potency [1]: inactive | activity change, negative = inhibition [2]: -15.3%

CC(C)(NS(=O)(=O)c1ccc2c(Cl)cnc(N=C(N)N)c2c1)C(=O)O
Potency [1]: inactive | activity change, negative = inhibition [2]: 0.398%

CCS(=O)(=O)N1CCC(C(C)n2c(C)c(C(=O)NCc3c(OC)cc(C)[nH]c3=O)c3ccccc32)CC1 (stereo not given)
Potency [1]: inactive | activity change, negative = inhibition [2]: -8.61%

C=CC(=O)Nc1ccc2ncnc(Nc3cccc(Br)c3)c2c1
Potency [1]: 14.1 µM (active) | Potency [2]: 7.94 µM (active)

C[C@]12CC[C@H](O)CC1=CC[C@@H]1[C@@H]2CC[C@]2(C)C(c3cccnc3)=CC[C@@H]12
Potency [1]: inactive | Potency [2]: inactive

O=C(N[C@H]1CCC[C@H](CO)C1)C1CCN(c2nc3cc(Cl)c(-c4ccc(Cl)cc4)cc3o2)CC1
Potency [1]: inactive | activity change, negative = inhibition [2]: -9.89%

CCc1cc2c(c(OCC(F)(F)F)c(C(=O)NC3CCN(C(=O)CO)CC3)n2C)c(=O)n1CC(=O)c1ccccc1
Potency [1]: inactive | activity change, negative = inhibition [2]: -53.6%

CC(C)C(N)C(=O)OCC(CO)OCn1cnc2c(=O)[nH]c(N)nc21 (stereo not given)
Potency [1]: inactive | activity change, negative = inhibition [2]: -6.77%

Cc1onc(-c2ccc(F)cc2)c1COc1ccc(C(=O)N2CCS(=O)(=O)CC2)cn1
Potency [1]: inactive | activity change, negative = inhibition [2]: -25.8%

CNC(=O)c1c(C)oc2cc(Oc3ncnc4cc(OC)c(OC)cc34)ccc12
Potency [1]: inactive | Potency [2]: inactive

O=c1cc(N2CCOCC2)oc2c(-c3ccc4c(c3)OCCO4)csc12
Potency [1]: inactive | activity change, negative = inhibition [2]: -5.73%

C[C@@H]1O[C@@H](O[C@@H]2\C=C/C=C\C=C/C=C\C[C@H](C)OC(=O)/C=C\[C@H]3O[C@@H]3C[C@H](O)C[C@]3(O)C[C@@H](O)[C@@H](C(=O)O)[C@H](C2)O3)[C@H](O)[C@H](N)[C@@H]1O
Potency [1]: inactive | activity change, negative = inhibition [2]: -17.3%

C/C=C/C[C@@H](C)C(=O)[C@H]1C(=O)N[C@@H](C(C)C)C(=O)N(C)CC(=O)N(C)[C@@H](CC(C)C)C(=O)N[C@@H](C(C)C)C(=O)N(C)[C@@H](CC(C)C)C(=O)N[C@@H](C)C(=O)N[C@H](C)C(=O)N(C)[C@@H](CC(C)C)C(=O)N(C)[C@@H](CC(C)C)C(=O)N(C)[C@@H](C(C)C)C(=O)N1C
Potency [1]: inactive | activity change, negative = inhibition [2]: -14.4% [at 27.1 µM]

[2H]c1nc(C)nc([2H])c1-c1cc(NC[C@@H](C)c2cccc3c(C(=O)NC)ccnc23)ncn1
Potency [1]: inactive | activity change, negative = inhibition [2]: 0.426%

Cn1cc(-c2ccc(F)c(C(F)(F)F)c2)nc1C1CCN(c2ncnc3[nH]ncc23)CC1
Potency [1]: inactive | Potency [2]: inactive

NCC(=O)Nc1cncc(-c2nn3c(=O)cc(N4CCNCC4)nc3s2)c1
Potency [1]: inactive | activity change, negative = inhibition [2]: -55.5%

CC(C)(O)C1CCC(Nc2ccc3ncc(-c4cccc(C(F)(F)F)c4)n3n2)CC1 (stereo not given)
Potency [1]: inactive | activity change, negative = inhibition [2]: -18.1%

COc1ccc(Cl)c(Nc2nc3ccccc3nc2NS(=O)(=O)c2cccc(NC(=O)C(C)(C)N)c2)c1
Potency [1]: inactive | activity change, negative = inhibition [2]: -26.9%

COc1cc(OC)c2c(=O)[nH]c(-c3cc(C)c(OCCO)c(C)c3)nc2c1
Potency [1]: inactive | Potency [2]: inactive

CC1=NN(c2ccc(C(=O)O)cc2)C(=O)/C1=C/c1ccc(-c2cc(C)c(C)cc2[N+](=O)[O-])o1
Potency [1]: inactive | Potency [2]: inactive

O=C(O)c1ccccc1-c1ccc(/C=c2\sc3nc4cc(Br)cnc4n3c2=O)o1
Potency [1]: inactive | activity change, negative = inhibition [2]: -1.33% [at 27.1 µM]

NS(=O)(=O)NCCNc1nonc1C(=Nc1ccc(F)c(Br)c1)NO
Potency [1]: inactive | activity change, negative = inhibition [2]: -14.4%

CN1C(=O)N[C@@H](Cc2c[nH]c3c(Cl)cccc23)C1=O
Potency [1]: inactive | activity change, negative = inhibition [2]: 1.88%

O=C(c1c(F)ccc(NS(=O)(=O)N2CC[C@@H](F)C2)c1F)c1c[nH]c2ncc(-c3cnc(C4CC4)nc3)cc12
Potency [1]: inactive | activity change, negative = inhibition [2]: -17.3%

CCS(=O)(=O)c1ccc2oc(-c3ccc4ccccc4c3)nc2c1
Potency [1]: inactive | Potency [2]: inactive

CC(=O)[C@]1(N)Cc2c(O)c3c(c(O)c2[C@@H](O[C@H]2C[C@H](O)[C@H](O)CO2)C1)C(=O)c1ccccc1C3=O
Potency [1]: inactive | Potency [2]: inactive

Cn1cc(-c2cnc3ccc4ccc(CS(=O)(=O)NCc5ccccn5)cc4c(=O)c3c2)cn1
Potency [1]: inactive | activity change, negative = inhibition [2]: -59.2%

CN(C)c1cccc(-c2c3c(=O)n(-c4ccccc4Cl)[nH]c3cc(=O)n2C)c1
Potency [1]: inactive | activity change, negative = inhibition [2]: -19.6%

Cc1c(Cl)cccc1S(=O)(=O)Nc1nc(CCN2CCOCC2=O)cs1
Potency [1]: inactive | activity change, negative = inhibition [2]: -11.4%

CC1(N)CCN(c2cccnc2NC(=O)c2nc(-c3ncccc3C(F)(F)F)cnc2N)CC1
Potency [1]: inactive | Potency [2]: 14.1 µM (active)

N#C/C(=C(/N)Sc1ccc(N)cc1)c1ccccc1C(F)(F)F
Potency [1]: inactive | activity change, negative = inhibition [2]: -16.8%

C[C@H]1Oc2cc(cnc2N)-c2c(nn(C)c2C#N)CN(C)C(=O)c2ccc(F)cc21
Potency [1]: inactive | activity change, negative = inhibition [2]: -7.26%

CNC(=O)[C@H]1O[C@@H](n2cnc3c(NCc4cccc(I)c4)nc(Cl)nc32)[C@H](O)[C@@H]1O
Potency [1]: inactive | Potency [2]: inactive

CC(=O)Nc1ccc(C(=O)Nc2ccccc2N)cc1
Potency [1]: 7.08 µM (active) | Potency [2]: inactive

O=C(CCNC(=O)c1ccc(OC(F)(F)F)cc1)N[C@@H]1CCCc2ccccc21
Potency [1]: inactive | activity change, negative = inhibition [2]: 4.82%

From PubChem BioAssay (NCATS)
